Reference: PubChem BioAssay (NCI)
The panel holds about 83,000 compounds, 20% with a hit somewhere; the sample as a whole holds those more often.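 96-well plates, one dose, 48 hours. Percent growth reported; active if below 10.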 The source made the active and inactive calls.

Legend:
Assay in all cases: NCI-60 one-dose screen, 48 h (100 = growth as untreated, 0 = no growth, -100 = all killed)
Settings in all cases: 10 µM
[1] = tested on: SR leukemia
[2] = tested on: RPMI-8226 leukemia
[3] = tested on: OVCAR-8 ovarian
[4] = tested on: OVCAR-5 ovarian
[5] = tested on: OVCAR-4 ovarian
[6] = tested on: SK-OV-3 ovarian
[7] = tested on: IGROV1 ovarian
[8] = tested on: OVCAR-3 ovarian
[9] = tested on: HS 578T breast
[10] = tested on: NCI/ADR-RES ovarian
[11] = tested on: T-47D breast
[12] = tested on: BT-549 breast
[13] = tested on: MDA-MB-435 melanoma
[14] = tested on: SW-620 colon
[15] = tested on: MCF7 breast
[16] = tested on: HCT-116 colon
[17] = tested on: HCC-2998 colon
[18] = tested on: KM12 colon

Measured: growth

CCC(=O)OC1CCC2C3CCC(=O)OC3C(C)(CCC(=O)O)CC12C (stereo unspecified)
inactive: [3] 61.4% | [4] 59% | [5] 65.8% | [6] 51.6% | [7] 25.4% | [10] 15.8% | [11] 37.7% | [15] 30.9% | [18] 25.7%
active: [1] -21.1% | [2] 6.49% | [8] 5.37% | [9] -28.7% | [12] -8.83% | [13] -15.3% | [14] -11.3% | [16] 5.1% | [17] 5.22%

COc1cc(C(=O)N2CCN(c3cc4c(cc3F)c(=O)c(C(=O)NO)cn4C3CC3)CC2)cc(OC)c1OC
inactive: [1] 95% | [2] 85.2% | [3] 106% | [4] 98.1% | [5] 101% | [6] 103% | [7] 110% | [8] 108% | [9] 105% | [10] 100% | [11] 82.7% | [12] 105% | [13] 105% | [14] 99% | [15] 99% | [16] 105% | [17] 110% | [18] 104%

CS(=O)(=O)c1nccc(-c2c(-c3cccc(OCc4ccccc4)c3)nc3sccn23)n1
inactive: [1] 37.9% | [2] 81.6% | [3] 92.7% | [4] 89.2% | [5] 73.8% | [6] 72.8% | [7] 58.4% | [8] 89.4% | [9] 79.1% | [10] 90.7% | [11] 65% | [12] 54.9% | [13] 78.5% | [14] 47.1% | [15] 77.4% | [16] 58.3% | [17] 32.4% | [18] 50.7%

CCOC(=O)c1cc(C(=O)c2ccc(F)cc2F)n2ccccc12
inactive: [1] 73% | [2] 77.6% | [3] 88% | [4] 99.7% | [5] 97.8% | [6] 88.7% | [7] 82.3% | [8] 103% | [9] 93.2% | [10] 88.5% | [11] 76.3% | [12] 88.5% | [13] 106% | [14] 94.5% | [15] 94.1% | [16] 92.5% | [17] 101% | [18] 96.1%

CCC(CC)n1c(C)cc(=O)n1C(CC)CC
inactive: [1] 118% | [2] 106% | [3] 104% | [4] 99.4% | [5] 107% | [6] 104% | [7] 140% | [8] 113% | [9] 110% | [10] 107% | [11] 105% | [12] 122% | [13] 102% | [14] 105% | [15] 105% | [16] 105% | [17] 105% | [18] 115%

COc1ccc(-c2cc(-c3ccc(Cl)cc3)nc(SCCCC(=O)NO)n2)cc1OC
inactive: [1] 19.7% | [3] 13.5% | [5] 19.1% | [9] 29.2% | [11] 15% | [12] 30.4% | [13] 19.6% | [18] 21.7%
active: [2] -6.19% | [4] 1.46% | [6] 0.0102% | [7] -1.77% | [8] 6.86% | [10] -30.6% | [14] 9.88% | [15] 1.13% | [16] 5.45% | [17] -50.7%

CCN(CC)CC(=O)N(CC)c1ccc(C)c(Cl)c1
inactive: [1] 82.3% | [2] 97.2% | [3] 94.4% | [4] 104% | [5] 107% | [6] 93.1% | [7] 101% | [8] 102% | [9] 100% | [10] 102% | [11] 90.3% | [12] 98.1% | [13] 103% | [14] 97.3% | [15] 98.6% | [16] 98.7% | [17] 102% | [18] 97.9%

O=C1c2ccccc2C(=O)c2c1ccc1c(=O)n(-c3ccccc3C(F)(F)F)nnc21
active: [3] 9.15% | [5] 1.52% | [7] -27.9% | [8] -17.6% | [10] -16.4% | [13] -89.5% | [15] -51.7% | [16] -5.21%
inactive: [1] 31.1% | [2] 18% | [4] 34.2% | [6] 69.9% | [9] 73.1% | [11] 15.8% | [12] 52.8% | [14] 11.4% | [17] 28.9% | [18] 27.2%

COc1cc2ncnc(NC3CCC(O)CC3)c2cc1OC (stereo unspecified)
inactive: [1] 77.4% | [2] 104% | [3] 97.4% | [4] 92.1% | [5] 103% | [6] 109% | [7] 97.1% | [8] 111% | [9] 95.5% | [10] 100% | [11] 80.3% | [12] 92.1% | [13] 106% | [14] 101% | [15] 88.3% | [16] 91.4% | [17] 106% | [18] 95.3%

CCCCC(CC)CN=C(N)NC(N)=NCCCCCCN=C(N)NC(N)=NCC(CC)CCCC (stereo unspecified)
active: [1] -67.4% | [2] -46.7% | [3] -71.6% | [4] -87.1% | [5] -57.2% | [6] -38% | [7] -66.8% | [8] -83.6% | [9] -52.6% | [11] -54.3% | [12] -85.2% | [13] -94% | [14] -78% | [15] -75.7% | [16] -85.6% | [17] -88.8% | [18] -94.4%
inactive: [10] 46.7%

CCNCC(=O)Nc1ccc(C(=O)OCC)cc1
inactive: [1] 82.3% | [2] 104% | [3] 103% | [4] 103% | [5] 102% | [6] 99.8% | [7] 99.3% | [8] 99.9% | [9] 97.4% | [10] 103% | [11] 92.9% | [12] 102% | [13] 102% | [14] 97.2% | [15] 99.6% | [16] 96% | [17] 98.7% | [18] 95.9%

O=C1/C(=C/c2ccc3c(c2)OCO3)SC(=S)N1C1c2ccccc2Oc2ccccc21
inactive: [1] 84.1% | [2] 106% | [3] 98.9% | [4] 96.5% | [5] 102% | [6] 107% | [7] 90.6% | [8] 98.1% | [9] 90.9% | [10] 95.4% | [11] 104% | [12] 91.1% | [13] 96.5% | [14] 103% | [15] 91.6% | [16] 92.9% | [17] 80.1% | [18] 96.6%

Cc1cccc(N=Cc2ccccc2O)c1C
inactive: [1] 111% | [2] 96.9% | [3] 98.2% | [4] 108% | [5] 104% | [6] 108% | [7] 115% | [8] 113% | [9] 101% | [10] 101% | [11] 106% | [12] 90% | [13] 102% | [14] 112% | [15] 98.8% | [16] 106% | [17] 104% | [18] 114%

CCn1c(SC/C(=N/O)c2ccccc2)nnc1-c1ccccc1
inactive: [1] 94.8% | [2] 89.7% | [3] 111% | [4] 96.8% | [5] 85.5% | [6] 89.7% | [7] 106% | [8] 121% | [9] 101% | [10] 103% | [11] 120% | [12] 115% | [13] 105% | [14] 98.7% | [15] 112% | [16] 101% | [17] 96.6% | [18] 110%

Nc1ccc(/C=N/Nc2ccnc3c(O)cccc23)c2cccnc12
inactive: [2] 31.8% | [3] 14.4% | [4] 107% | [5] 30.5% | [6] 85.7% | [7] 60.2% | [8] 20% | [9] 63.9% | [10] 30.6% | [11] 98.3% | [12] 80.2% | [13] 46.8% | [15] 31.7% | [17] 60.8% | [18] 43.3%
active: [1] 2.19% | [14] 7.41% | [16] -0.0751%

O=S(=O)(Oc1ccc(-c2ccc3sccc3c2)cc1)c1ccc(F)cc1
inactive: [1] 86.3% | [2] 96.4% | [3] 106% | [4] 102% | [5] 100% | [6] 107% | [7] 104% | [8] 110% | [9] 112% | [10] 95.8% | [11] 96% | [12] 102% | [13] 93.5% | [14] 93.5% | [15] 84.8% | [16] 102% | [17] 86.8% | [18] 104%

CC(=O)Oc1cc(OC(C)=O)c2ccccc2c1OC(C)=O
active: [13] -57.4%
inactive: [1] 69.4% | [2] 72.5% | [3] 81.9% | [4] 115% | [5] 86% | [6] 76.8% | [7] 63.1% | [8] 84.1% | [9] 83% | [10] 88.9% | [11] 61.4% | [12] 92.4% | [14] 91.9% | [15] 56.8% | [16] 80.1% | [17] 110% | [18] 90.6%
